Screens as filed in PubChem.
Rows were chosen to be rich in hits. Some 2.4% of all compounds tested hit in one or more screens of this group.
D2 antag: HTS Assay for Allosteric Antagonists of the Human D2 Dopamine Receptor: Primary Screen for Antagonists; actives 2% (n = 340,000); inhibition, % at 10 µM; HEK293 TREx D2 cells, calcium flux, dopamine EC80; D(2) dopamine receptor (Homo sapiens), P14416; AID 485344, 2010; in the data active = inhibition above about 30%; inactive = below that, where a call was filed
Target sequence (P14416 whole entry, looked up): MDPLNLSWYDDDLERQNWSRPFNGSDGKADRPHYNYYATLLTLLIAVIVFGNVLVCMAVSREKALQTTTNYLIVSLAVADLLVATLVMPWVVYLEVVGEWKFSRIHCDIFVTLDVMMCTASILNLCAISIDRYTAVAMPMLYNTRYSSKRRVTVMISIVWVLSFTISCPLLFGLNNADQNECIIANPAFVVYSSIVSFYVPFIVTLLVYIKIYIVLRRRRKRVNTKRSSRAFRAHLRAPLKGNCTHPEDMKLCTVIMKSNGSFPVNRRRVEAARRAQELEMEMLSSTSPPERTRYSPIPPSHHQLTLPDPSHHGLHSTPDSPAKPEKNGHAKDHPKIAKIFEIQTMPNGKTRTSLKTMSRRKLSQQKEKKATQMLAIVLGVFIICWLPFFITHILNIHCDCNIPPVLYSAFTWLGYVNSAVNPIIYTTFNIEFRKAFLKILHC
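Calcium flux kinetic readout in an inducible HEK293 TREx D2 line plated overnight at 30 C. After 180 s compound exposure, an EC80 dopamine challenge follows with another 180 s kinetic read to detect antagonism.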
D2 PAM-1: HTS Assay for Positive Allosteric Modulators of the Human D2 Dopamine Receptor: Primary Screen for Potentiators; actives 0.34% (n = 340,000); potentiation, % at 10 µM; D(2) dopamine receptor (Homo sapiens), P14416; HEK293 T-REx D2, calcium flux, EC20 dopamine potentiation; AID 485347, 2010;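 active = potentiation over 3 SD above the plate norm, cut at about 30% in these data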
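Cells plated with tetracycline inducer and held overnight at 30 C; calcium dye loaded 30–90 min at room temperature; baseline taken, compound added and read 180 s; EC20 dopamine then added and read 180 s.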
D2 ag-1: Beta-Arrestin HTS for Positive Allosteric Modulators of the Human D2 Dopamine Receptor: Agonists. D(2) dopamine receptor (Homo sapiens), P14416. DiscoveRx PathHunter D2 beta-arrestin, luminescence, 90 min; 100% = 57 uM dopamine signal. actives 0.084% (n = 360,000). activation, % (concentration not given with the values); in the data active = activation above about 40%
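Agonist mode: compounds alone added to overnight-plated D2 PathHunter cells for 90 min at 37 C, with 57 uM final dopamine (EC100) defining full response. Beta-arrestin recruitment detected by chemiluminescent reagent, read after 1 h at ambient temperature.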
D2 ag-2: HTS Assay for Allosteric Agonists of the Human D2 Dopamine Receptor: Primary Screen for Agonists. D(2) dopamine receptor (Homo sapiens), P14416. HEK293 T-REx D2 cells, calcium flux agonist mode. activation, % at 2 µM. actives 0.53% (n = 340,000). AID 485358, 2010;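 active = activation over 3 SD above normal in the single-dose calcium agonist read, cut at about 30% in these data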
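In this primary screen, compounds producing a positive calcium signal within 180 s of addition to tetracycline-induced, force-coupled HEK293 Trex D2 cells are flagged; cells are dye-loaded with a no-wash calcium kit beforehand.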
D2 PAM-2: Beta-Arrestin HTS for Positive Allosteric Modulators of the Human D2 Dopamine Receptor: Potentiators; D(2) dopamine receptor (Homo sapiens), P14416; DiscoveRx D2 beta-arrestin cells, luminescence, 90 min; 100% = 57 uM dopamine signal; potentiation, % (concentration not given with the values); actives 0.23% (n = 360,000); in the data active = potentiation above about 50%
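PathHunter beta-arrestin assay in DiscoveRx D2 cells. Compounds were added with an EC20 of dopamine (50 nM final) for 90 min at 37 deg C. Luminescence was read 1 h after detection reagent, with 57 uM dopamine as the EC100 control.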
Each line names hits and unclear results; the compound was inactive in the other large screens.

Clc1ccc(OCCOCCN2CCCCC2)c(Br)c1	D2 antag 77
Cc1ccc(N=Nc2c(N)[nH]n3c(=O)cc(-c4ccccc4)nc23)cc1	none
CCOc1cc(/C=C2\SC(=S)N(Nc3ccccc3)C2=O)ccc1O	D2 antag 35
CCCOc1ccc(NC(=O)CC2C(=O)N(CC)C(=S)N2CCCN2CCN(Cc3ccccc3)CC2)cc1 (configuration not stated)	D2 antag 33, D2 ag-1 inconclusive (no result: D2 PAM-1)
CCn1nc(NC(=O)c2ccncc2)c2cc3ccc(C)cc3nc21	none
CCc1ccc2c(CN3CCc4cc(OC)c(OC)cc4C3)cc(=O)oc2c1	D2 antag 32
Cc1oc(-c2cccc(C(F)(F)F)c2)nc1CN1CCC[C@H]1CO	D2 antag 70
CCOc1ccc(OCC)c(Nc2cc(C)nc3ncnn23)c1	none
Cc1nc(C(F)(F)F)ccc1C(=O)NN1CCOCC1	none
CCCOc1ccc(C(=O)N(Cc2cccs2)c2ccc(C)cc2)cc1	none (no result: D2 antag, D2 ag-1, D2 PAM-2)
CC(C)c1nnc(NC(=O)CCC(=O)Nc2ccc3cn[nH]c3c2)s1	D2 antag 61
CCOC(=O)c1ccccc1NC(=O)C1CC(=O)N(C2CCCCC2)C1 (configuration not stated)	D2 antag 41
Nc1nonc1-c1nc2ccccc2n1CC(=O)N/N=C\c1ccc(-c2ccc(Cl)cc2)o1	none
NC[C@H]1O[C@H](O[C@H]2[C@H](O)[C@@H](O[C@H]3O[C@H](CO)[C@@H](O)[C@H](N)[C@H]3O)[C@H](N)C[C@@H]2N)[C@H](N)C[C@@H]1O	D2 antag 37
COc1ccc(C(C)=O)cc1COC(=O)Cc1n[nH]c(=O)c2ccccc12	D2 antag 33.1
COc1ccc(OC)c(-c2cc(C(=O)Nc3cc(C)on3)no2)c1	D2 antag 38.2
Cc1ccccc1N1CCN(CCCCN2C(=O)C3CCCN3C2=O)CC1 (configuration not stated)	D2 antag 59
Cc1cc(C)cc(NC(=O)CSc2nnc(Cc3cccn3C)n2-c2ccc(F)cc2)c1	none
N#CC1=C(SCC(=O)NC23CC4CC(CC(C4)C2)C3)NC(=O)C(C#N)C12CCCCC2 (configuration not stated)	D2 PAM-1 93.9
Clc1cccc(OCCCN2CCCC2)c1Cl	D2 antag 52
COc1ccc(NC(=O)c2cc(-c3ccccc3OC)on2)cc1	D2 antag 32.5
COc1cc(/C=C2\SC(=N)N(c3ccc(F)cc3)C2=O)ccc1O	D2 antag 56
CCOC(=O)c1c(C)oc2c1c(C(c1cccnc1)N1CCCCC1)c(O)c1ccccc12 (configuration not stated)	D2 ag-1 inconclusive, D2 PAM-2 102
S=c1[nH]nc(-c2ccccc2)n1/N=C/c1ccc(Cl)cc1	none
CCn1nnc(NC(=O)c2ccc([N+](=O)[O-])o2)n1	none
O=S1(=O)c2c(F)cccc2O[C@@H](COCc2ccccc2)CN1CCc1ccc(F)cc1	none (no result: D2 antag, D2 PAM-1, D2 ag-2, D2 PAM-2)
C[C@@H](CO)NC(=O)[C@H]1O[C@@H](n2cnc3c(N)ncnc32)[C@H](O)[C@@H]1O	none (no result: D2 antag, D2 PAM-1, D2 ag-2)
Cc1ccc(N=Nc2c(=O)[nH]n3c(=O)cc(C)[nH]c23)cc1	D2 PAM-1 37.7
CC(C)Nc1nc(Cl)nc(NN(C)c2nc(N(C)C)nc(N(C)C)n2)n1	D2 antag 34
NNC(=O)CN1C(CN2CCOCC2)=Nc2ccc(Br)cc2C1c1ccccc1 (configuration not stated)	D2 antag 83.0
COCCCN1C(=O)C(O)=C(C(C)=O)C1c1cccc(F)c1 (configuration not stated)	D2 antag 36.8
C=CCNC(=O)C1CCN(S(=O)(=O)c2cccs2)CC1	none (no result: D2 antag, D2 ag-2)
CCN=C1S/C(=C\c2ccc(N3CCOCC3)cc2C)C(=O)N1CC	none
Cc1ccc(N2C(=O)c3cccc4c(N)ccc(c34)C2=O)c2cccnc12	D2 ag-2 84
Cc1ccc(N2CCN(CC3CC=CCC3)CC2)cc1 (configuration not stated)	D2 antag 36
COc1ccc(C(=O)O)cc1S(=O)(=O)NC(C)C12CC3CC(CC(C3)C1)C2 (configuration not stated)	none
CCOc1cccc(/C(O)=C2/C(=O)C(=O)N(CCOC)C2c2ccco2)c1 (configuration not stated)	D2 PAM-1 34
COc1cc(OC)cc(C(=O)NCC2CCCN(Cc3ccc(SC)cc3)C2)c1 (configuration not stated)	D2 antag 51.3
Cc1nc2ccc(NC(=O)C3CCN(S(=O)(=O)c4cccs4)CC3)cc2s1	none
COc1cc(N)c(Cl)cc1C(=O)N[C@@H]1CCN(CCCOc2ccc(F)cc2)C[C@@H]1OC	D2 antag 77 (no result: D2 ag-1, D2 PAM-2)
O=c1[nH]nc(CNc2ccc(O)cc2)c2ccccc12	D2 PAM-2 71
COC(=O)c1ccc(CN2CCCC(C(=O)c3cc(F)ccc3OC)C2)cc1 (configuration not stated)	none
CCNS(=O)(=O)c1ccc(CCC(=O)Nc2ccccc2C(=O)OC)cc1	none
O=C(COC(=O)c1c(F)cccc1F)Nc1ccc2[nH]c(=O)[nH]c2c1	D2 antag 65
CC12CCC3C(CCC4CC(O)CCC43C)C1CC(O)C2 (configuration not stated)	none (no result: D2 antag, D2 PAM-1, D2 ag-2)
COC(=O)CCNCCSc1nnc(-c2ccco2)n1Cc1ccccc1	D2 antag 33
Cc1ccccc1OCCn1c(S(=O)(=O)O)nc2c(N)ncnc21	none
COc1ccc(Nc2cc3n(c(=O)n2)CCc2cc(OC)c(OC)cc2-3)cc1	none
CCOC(=O)c1nnn(-c2ccc([N+](=O)[O-])cc2)c1C	none
COc1ccc(CN2CCCC(C(=O)c3ccc(SC)cc3)C2)cc1Cn1cccn1 (configuration not stated)	D2 antag 32.7
CCc1ccc(C(C)NC(=O)c2ccncc2)cc1 (configuration not stated)	none
C=CCc1cccc2cc(C(=O)Nc3cccc(Cl)c3)c(=O)oc12	none (no result: D2 antag, D2 ag-1, D2 PAM-2)
Cc1[nH]c2c(C)cccc2c1CCNC(=O)c1ccc2c(c1[N+](=O)[O-])C(=O)c1ccccc1C2=O	D2 ag-1 inconclusive, D2 PAM-2 93.0
Cc1c(C(=O)Nc2ccc(-n3c(C)nc4ccccc4c3=O)cc2)cccc1[N+](=O)[O-]	none (no result: D2 antag, D2 ag-1, D2 PAM-2)
COc1cc(OC)cc(C(=O)OCC(=O)Nc2ccc3[nH]c(=O)[nH]c3c2)c1	D2 antag 36
S=c1[nH]nc(-c2ccc(Br)o2)n1Cc1ccccc1	D2 PAM-1 35
CCc1ccc(/C=N/NC(=O)c2cc(-c3ccccc3OC)nc3ccccc23)s1	D2 antag 35
